Sampled rows, rich in hits. Any-hit rate of the full collection: about 21%.
Pf growth 96h: Primary qHTS for delayed death inhibitors of the malarial parasite plastid, 96 hour incubation | P. falciparum luciferase reporter growth, 96 h | Potency, µM (doses to about 28.7 µM), most hits filed as inhibitors | 320,000 tested, 6.9% active
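Erythrocytes infected with luciferase-expressing P. falciparum were dispensed at 2% hematocrit and 0.05% parasitemia (final), then incubated with compounds 96 hours at 37 C in 5% CO2. Luminescence after detection reagent addition reported growth.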
Shiga inhibitor: A qHTS for Small Molecule Inhibitors of Shiga Toxin. Vero cells, Shiga toxin protein synthesis inhibition reporter. inhibition, % at 38.7 µM. 290,000 tested, 9.2% active; in the data active means inhibition mostly above about 28%, no sharp cut-off; inactive means mostly below about 43%
CHX counter: Cycloheximide Counterscreen for Small Molecule Inhibitors of Shiga Toxin. cell reporter, cycloheximide protein synthesis inhibition counterscreen. max response, %. 300,000 tested, 12% active. AID 2314, 2010; in the data active means max response mostly above about 13%, no sharp cut-off; inactive means mostly below about 14%; further: read at 38.3 µM for the half of the compounds with a filed dose
Pf growth 48h: Primary qHTS for delayed death inhibitors of the malarial parasite plastid, 48 hour incubation | P. falciparum luciferase growth in erythrocytes, 48 h | Potency, µM (series often up to 28.7 µM), most hits filed as inhibitors | 310,000 tested, 5.9% active | AID 504832, 2011
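A one-generation exposure of luciferase-tagged malaria parasites in RPMI 1640/Albumax erythrocyte culture, 37 C and 5% CO2. Inhibition is inferred from decreased luminescence after adding detection reagent.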
Of the large screens only hits and unclear results are named; the others gave an inactive call. Unless noted, the call rests on the fitted dose curve; in most records, active means well fitted inhibition curve with a large enough effect; inconclusive means small, poorly fitted or top-dose-only effect, or another doubt; inactive means no such curve, though single readings can be large or run the other way.

S=C(Nc1ccc(Cl)cc1Cl)Nn1cnnc1	none
COc1ccc(NC(=O)/C(=C\c2ccc3c(c2)OCO3)NC(C)=O)cc1	Shiga inhibitor 67, CHX counter 59
CC(=O)Nc1ccc(C2=NN(C)C(=NCc3ccccc3)SC2)cc1	Pf growth 96h 11.7µM, Pf growth 48h inconclusive
Cc1occc1C(=O)N(C)Cc1nc(-c2ccc(Cl)cc2)no1	none
CCCSc1nnc(NC(=O)Nc2ccc(F)cc2)s1	CHX counter 32, Pf growth 48h inconclusive
CCOc1ccc(C(C(=O)NCC2CCCO2)N(C(=O)c2snc(C(N)=O)c2N)c2ccc3c(c2)OCCO3)cc1 (stereo not given)	Pf growth 96h inconclusive, Pf growth 48h inconclusive
COc1ccc(/C(C)=N/Nc2ccccc2Cl)c(O)c1	Shiga inhibitor 48, CHX counter 37
COc1cc2ccccc2cc1C(=O)Nc1ccc(Br)cn1	Pf growth 96h inconclusive, CHX counter 25
Cc1ccc(CSCC(=O)NCc2ccc(F)cc2)cc1	Pf growth 96h inconclusive
CCOCCCNC(=O)c1ccccc1OC1CCN(S(C)(=O)=O)CC1	CHX counter 11.5
COc1ccc(CC(=O)NC2CCCCCC2)c(OC)c1	CHX counter 8.5
COc1ccc(NC2CCCN(C(=O)CSc3ccncc3)C2)cc1 (stereo not given)	none
O=C(c1cc(COc2ccccc2)on1)N1CCCC(OCc2cccnc2)C1 (stereo not given)	Pf growth 96h inconclusive
O=C(Nc1ccc2c(c1)CCC2)Nc1ccccc1F	Shiga inhibitor 64, CHX counter 47
NC1=NN=C(c2ccc3c(c2)OCCO3)CS1	none
CCc1ccc(-n2c(=S)sc3c(=O)n(-c4ccccc4C)c(SCC(=O)O)nc32)cc1	none
O=C(OCc1nnc(-c2ccccc2)o1)c1ccc2ccccc2n1	Shiga inhibitor 26, CHX counter 12
Cc1cnc(C(=O)Nc2ccccc2F)cn1	Shiga inhibitor 84, CHX counter 43 (no result: Pf growth 48h)
CCOC(=O)N1CCN(C(=O)c2ccc3c(c2)N(Cc2ccccc2)CCS3)CC1	Pf growth 96h 12µM, Pf growth 48h inconclusive
COc1ccc(C2C(C#N)=C3NC(=O)c4c(sc5c4CCCCC5)N3C3=C2C(=O)CC(C)(C)C3)cc1 (stereo not given)	Pf growth 96h inconclusive, Pf growth 48h inconclusive
COc1ccc(C(=O)Nc2nnc(Cc3ccccc3)s2)c(OC)c1	Pf growth 48h inconclusive
COc1ccccc1CN1CCCC(CN(CCN(C)C)C(=O)c2ccc(C)cc2)C1 (stereo not given)	Pf growth 96h inconclusive
Cc1ccc(CNc2ccc3c(c2)ncn3C(C)C)cc1	Pf growth 96h inconclusive, Shiga inhibitor 61, CHX counter 36
Cc1cc(=O)[nH]c(N/N=C/c2ccccc2C(F)(F)F)n1	none
O=C(NCCCn1ccnc1)c1nn2c(C(F)(F)F)cc(-c3ccc(Br)cc3)nc2c1Cl	Pf growth 96h 2.9µM, Pf growth 48h 1.5µM
O=C(Nc1ccc(Br)cn1)c1ccc2ccccc2c1	CHX counter 29 (no result: Shiga inhibitor)
c1ccc(COc2ccc(OCCCCN3CCCCC3)cc2)cc1	Pf growth 96h inconclusive, Shiga inhibitor 70, CHX counter 55 (no result: Pf growth 48h)
O=C(CCSc1ccc(Br)cc1)Nc1cccnc1	none
Cc1noc(C)c1COc1ccccc1C(=O)N(C)Cc1ccc(C(C)(C)C)cc1	Pf growth 96h 14.7µM, Pf growth 48h 11.7µM (no result: Shiga inhibitor, CHX counter)
Cc1ccc2cc3cc(C(=O)NC4CCCCC4)oc3nc2c1	Pf growth 96h inconclusive, Pf growth 48h inconclusive
CC1Cc2ccccc2N1C(=S)NC(=O)c1ccco1 (stereo not given)	none
CN(C)/C=C1/N=C(c2ccccc2)OC1=O	none (no result: Pf growth 96h)
S=c1nc(NCCc2ccccc2Cl)c2ccccc2[nH]1	CHX counter 26
CCCN1CCN(CCCNC(=S)Nc2ccc(OC)cc2)CC1	Pf growth 96h inconclusive
N#Cc1cc(C(=O)c2ccccc2O)cn(-c2ccc(Cl)cc2)c1=O	Pf growth 48h inconclusive
COc1ccc2c(c1)sc(N)[n+]2Cc1cc(C)cc2cccnc12	Pf growth 96h inconclusive, Pf growth 48h 9.3µM
Cc1ccc(/C=C2\SC(=S)N(CCC(=O)NNS(=O)(=O)c3ccc(C)cc3)C2=O)cc1	CHX counter 24.5
Nc1cc(-c2ccccc2)ccc1O	Pf growth 96h 12µM, Shiga inhibitor 29, CHX counter 37, Pf growth 48h inconclusive
O=C(NCc1cc(F)ccc1F)C1CCC(=O)N(C2CCCCCC2)C1 (stereo not given)	Shiga inhibitor 86.0, CHX counter 34.8
CCOC(=O)C1(Cc2ccccc2C)CCCN(S(=O)(=O)CC)C1 (stereo not given)	Pf growth 96h inconclusive
Cc1ccc(S(=O)(=O)Nc2ccc(NS(=O)(=O)c3ccc(C)cc3)c3ncccc23)cc1	none (no result: Pf growth 96h, Pf growth 48h)
COc1ccc(CCNC(=O)C2CCN(S(=O)(=O)c3ccc4nc5c(c(C(=O)O)c4c3)CCCC5)CC2)cc1OC	Pf growth 96h 9.28µM
CN(C)C(CNC(=O)c1ccco1)c1cccs1 (stereo not given)	none (no result: Shiga inhibitor, CHX counter)
CCn1cc(C(=O)NCCC(=O)NC(C)C)c(=O)c2cc3c(cc21)OCO3	none
CCCCCCCC/C=C\CCCCCCCC(=O)N[C@H](CO)Cc1ccc(O)cc1	none (no result: Pf growth 96h, Pf growth 48h)
COc1ccccc1NC(=O)NC1CCCCCCC1	Pf growth 96h 11.7µM
O=c1/c(=C\c2ccc(F)cc2)sc2n1CCCN=2	Shiga inhibitor 93, CHX counter 43
NC(=O)c1c(NC(=O)c2ccccc2F)sc2c1CCCC2	Shiga inhibitor 83, CHX counter 49
CCNC(=S)NNC(=O)c1nn(C)c(C)c1Cl	Shiga inhibitor 82.5
CC1CN/C(=C\C(=O)c2ccc(Cl)cc2)C(=O)N1 (stereo not given)	CHX counter 25
CCN(CC)C(=O)C(=O)c1cccn1-c1c(Cl)cccc1C#N	none
Cc1[nH]n(-c2ccccc2)c(=O)c1N=Nc1cccc(Cl)c1	none
O=C(COC(=O)c1cc(Br)ccc1O)NNC(=O)c1cccs1	none (no result: Shiga inhibitor, CHX counter)
COc1ccc(Cl)cc1NC(=S)NNC(=O)c1cccs1	Pf growth 96h inconclusive, Shiga inhibitor 43, CHX counter 23, Pf growth 48h inconclusive
CCOC(=O)N1CCN(CCc2ccccc2)CC1	Pf growth 96h 10µM

Source: PubChem BioAssay (National Center for Advancing Translational Sciences (NCATS))
